# Screening data as filed in PubChem.
# An excerpt weighted towards active compounds, which were near 32% of everything screened.
# PostGolgi ctrl: inhibits growth of the yeast control strain. inhibition, % at 10 µM. efflux-deficient yeast background strain, growth absorbance A615, 16 h. actives 5% (n = 98,000)
# CYP2C9 activ: activators of human CYP2C9; P11712; recombinant CYP2C9, luciferin-H conversion, luminescence; active compounds read high; factor 1 = untreated enzyme, 0 = blocked; activation factor at 5 µM; actives 1.4% (n = 96,000); AID 1024;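 active means activation factor of 2 or more for CYP2C9 at a 5 µM dose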
# Target sequence (P11712 whole entry, looked up): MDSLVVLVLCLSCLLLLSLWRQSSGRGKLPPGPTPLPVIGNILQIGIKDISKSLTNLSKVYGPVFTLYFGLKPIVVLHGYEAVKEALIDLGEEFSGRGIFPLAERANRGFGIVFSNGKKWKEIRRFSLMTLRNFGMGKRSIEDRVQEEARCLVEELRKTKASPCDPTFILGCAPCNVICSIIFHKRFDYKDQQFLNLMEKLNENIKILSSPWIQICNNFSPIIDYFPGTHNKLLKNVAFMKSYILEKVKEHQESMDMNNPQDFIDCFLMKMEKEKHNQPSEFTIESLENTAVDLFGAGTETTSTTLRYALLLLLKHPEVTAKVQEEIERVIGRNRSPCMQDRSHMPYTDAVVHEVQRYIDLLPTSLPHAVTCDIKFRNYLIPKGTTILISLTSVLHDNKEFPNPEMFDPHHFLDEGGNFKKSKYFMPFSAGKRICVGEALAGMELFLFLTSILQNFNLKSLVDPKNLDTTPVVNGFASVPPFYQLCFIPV
# CYP2C19 act: cytochrome P450 2C19 (human) activation. activation factor at 5 µM. recombinant CYP2C19, luciferin-H EGE luminescence; active compounds read high; 0 = fully inhibited enzyme, 1 = untreated enzyme. P33261. AID 1025. 96,000 tested, under 10 active;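 active means activation factor of at least 2 at 5 µM in the primary screen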
# CYP2C9 inhib: blocks human cytochrome P450 2C9; P11712; CYP2C9 Supersomes, luciferin-H conversion, luminescence; inhibition, % at 5 µM; actives 20% (n = 96,000); AID 777;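 active means blocking of liver enzyme CYP2C9 beyond about 50% at 5 µM, limit read from the data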
# PostGolgi yeast: growth inhibition of a yeast mutant, post-Golgi transport screen | post-Golgi transport phenotypic cell assay | inhibition, % at 10 µM | actives 0.9% (n = 98,000) | AID 739;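 further: yeast cells grown in 1536-well plates; yeast grown about 18 h at 30C before absorbance read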
# CYP2C19 inh: human CYP2C19 inhibition; CYP2C19 Supersomes, luciferin-H EGE luminescence, 30 min; inhibition, % at 5 µM; actives 21% (n = 96,000);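 active means CYP2C19 inhibition above a set limit at 5 µM in the primary screen, cut at about 50% in these data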
# Hits are given with their value; i = inactive; nt = no result given. Unless noted, no stated cut-off is given here; in the data, active means inhibition above about 30%; inactive means the rest.
SMILES,PostGolgi ctrl,CYP2C9 activ,CYP2C19 act,CYP2C9 inhib,PostGolgi yeast,CYP2C19 inh
CSc1nc(C)cc(OCC(=O)n2nc(C)cc2C)n1,i,i,i,i,i,i
CC1CN=C(N(Cc2ccccc2)C(=O)Nc2ccccc2)S1 (configuration not stated),i,i,i,i,i,i
O=C1NCCN1Cc1ccc(F)cc1,i,i,i,i,i,i
Cc1ccc(C(=O)OCc2cn3ccccc3n2)cc1,i,i,i,58.8,i,83.0
Cc1[nH]nc2ncc(C(=O)c3cc(F)ccc3O)cc12,i,i,i,i,i,58
CC1(C)Cc2cccc(OCC(=O)O)c2O1,i,nt,nt,nt,i,nt
Cc1cccc(N2C(=O)CSC2c2cccnc2)c1 (configuration not stated),i,i,i,i,i,i
COC(=O)c1sccc1NC(=O)c1ccc(OC)c(OC)c1,i,i,i,i,i,i
COc1ccc(CNC(=O)C(C#N)c2nc3ccccc3nc2N2CCN(C)CC2)cc1 (configuration not stated),i,i,i,i,i,58
Cc1ccc(S(=O)(=O)N/N=C/c2cc(Br)c(C)o2)cc1,i,i,i,97,i,i
Cc1ccc(Cn2cccc(NC(=O)c3ccco3)c2=O)cc1,i,i,i,60,i,72
CCOC(=O)c1sc(NC(=S)NC(=O)c2cccc(Cl)c2)c(C(=O)OCC)c1C,i,i,i,i,i,i
CN(Cc1ccccc1)Cc1nc2c(c(=O)n(C)c(=O)n2C)n1Cc1ccccc1Cl,39.9,i,i,81.2,i,i
CCCc1ccccc1OCCNC(C)=O,i,i,i,i,i,i
Cc1cc(NS(=O)(=O)c2ccc(Nc3nc(-c4sc(NC(=O)c5ccccc5)nc4C)cs3)cc2)no1,i,i,i,75,i,i
Cc1ccc(/C=C/c2nc3ccccc3s2)s1,i,i,i,i,i,72
O=C(c1ccc(S(=O)(=O)N2CCCCC2)cc1)N1CCN(Cc2ccc3c(c2)OCO3)CC1,i,i,i,i,i,i
CCCc1nc2ccccc2c(=O)n1/N=C/c1ccc(O)cc1,i,i,i,i,i,i
O=C(CC(=O)NC1CCCCC1)N/N=C/c1ccc(Cl)cc1,i,nt,nt,nt,i,nt
COC(=O)c1ccc(CSc2nc3ccc(Cl)cc3[nH]2)o1,i,i,i,79.9,i,54.4
CCn1c(-c2ccccc2)c(C(=O)O)c2ccccc21,i,i,i,i,i,i
O=C(O)C1(P(=O)(c2ccccc2)c2ccccc2)CCC1,i,i,i,i,i,i
N#Cc1c(SCC(N)=O)nc(-c2ccccc2)c2c1CCCC2,i,i,i,i,i,i
O=C(NCCc1ccc(Cl)cc1)C1CCCN(S(=O)(=O)c2cnc[nH]2)C1 (configuration not stated),i,i,i,86.0,i,92.1
COc1ccc2occ(C(=O)c3cccs3)c2c1,i,i,i,53,i,75
SMILES,PostGolgi ctrl,CYP2C9 activ,CYP2C19 act,CYP2C9 inhib,PostGolgi yeast,CYP2C19 inh
O=C(COc1ccccc1Cl)Nc1ccc2c(c1)OCCO2,i,i,i,i,i,i
Cc1ccc(-n2nnnc2SCC(=O)Nc2ccccc2N2CCCCC2)cc1C,i,i,i,i,i,80
O=C(Cn1c(=O)oc2cc(S(=O)(=O)N3CCCC3)ccc21)NCc1ccccn1,i,i,i,i,i,i
CN(CC(=O)Nc1c(Cl)cccc1Cl)C(=O)CCCN1C(=O)c2ccccc2C1=O,i,i,i,86,i,i
O=P(OC1CCCCC1)(OC1CCCCC1)C(O)c1c(Cl)cccc1Cl (configuration not stated),36,i,i,i,i,i
COc1ccc(CCN2C(=NC(=O)CCC(=O)O)SC3CS(=O)(=O)CC32)cc1OC (configuration not stated),i,i,i,i,i,i
COc1ccc(-c2cc3nc4c(c(=O)n3[nH]2)CCC4)cc1,i,i,i,i,i,i
CCOc1ccc(OCC)c(NC(=O)CN2CCN(c3cccc(C)c3)C(C)C2)c1 (configuration not stated),30,i,i,i,i,i
c1ccc(Oc2cccc(NC3=NCCC3)c2)cc1,i,i,i,i,i,i
COc1cc(S(=O)(=O)NCc2cccnc2)ccc1F,i,i,i,i,i,83.2
